Measurements reported in PubChem BioAssay (NCI).
The panel holds about 83,000 compounds, 20% with a hit somewhere; the sample as a whole holds those more often.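 Cell lines were cultured in 96-well plates, exposed to a single compound concentration, and assessed for percent growth 48 hours later.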 A number with no mark means an inactive call. Calls of active or inactive are those of the source. Rule for the calls: active = growth percent below 10; inactive = the rest.

Assays:
Experiment in all cases: NCI-60 one-dose screen, 48 h (100 = growth as untreated, 0 = no growth, -100 = all killed)
Details in all cases: 10 µM unless noted
NCI-H23 lung = system: NCI-H23 lung
NCI-H226 lung = system: NCI-H226 lung
NCI-H322M lung = system: NCI-H322M lung
HOP-62 NSCLC = system: HOP-62 NSCLC
NCI-H460 lung = system: NCI-H460 lung
HOP-92 NSCLC = system: HOP-92 NSCLC
NCI-H522 lung = system: NCI-H522 lung
A549/ATCC NSCLC = system: A549/ATCC NSCLC
786-0 renal = system: 786-0 renal
COLO 205 colon = system: COLO 205 colon
DU-145 prostate = system: DU-145 prostate
K-562 leukemia = system: K-562 leukemia
MALME-3M melanoma = system: MALME-3M melanoma
MDA-MB-231 breast = system: MDA-MB-231 breast
RXF 393 renal = system: RXF 393 renal
SF-268 CNS = system: SF-268 CNS
SF-295 CNS = system: SF-295 CNS
SF-539 CNS = system: SF-539 CNS
UACC-257 melanoma = system: UACC-257 melanoma
M14 melanoma = system: M14 melanoma

SMILES	growth (NCI-H23 lung)	growth (NCI-H226 lung)	growth (NCI-H322M lung)	growth (HOP-62 NSCLC)	growth (NCI-H460 lung)	growth (HOP-92 NSCLC)	growth (NCI-H522 lung)	growth (A549/ATCC NSCLC)	growth (786-0 renal)	growth (COLO 205 colon)	growth (DU-145 prostate)	growth (K-562 leukemia)	growth (MALME-3M melanoma)	growth (MDA-MB-231 breast)	growth (RXF 393 renal)	growth (SF-268 CNS)	growth (SF-295 CNS)	growth (SF-539 CNS)	growth (UACC-257 melanoma)	growth (M14 melanoma)
COc1ccc(-c2nc3ccc(-c4nc5ccc(N6CCN(c7ccccc7)CC6)cc5[nH]4)cc3[nH]2)cc1OC	-21.4% (active)	69.9%	-2.95% (active)	27%	-6.7% (active)	13.6%	-33% (active)	-56.2% (active)	-79.8% (active)	-70.9% (active)	-42.4% (active)	-31.7% (active)	-63.8% (active)	-22% (active)	-37.1% (active)	11.4%	22.1%	17.5%	-19.8% (active)	1.2% (active)
COc1ccc2c(c1)c(-c1nonc1-c1cn(C)c3ccccc13)cn2C	27.9%	27.3%	42.2%	33.1%	16.3%	47.8%	9.96% (active)	30.3%	44.2%	17.7%	14.7%	10.5%	51.9%	28.4%	-9.91% (active)	63%	32%	-9.13% (active)	66.5%	24.4%
CC1CCNC(C)C1 (stereo not given)	104%	95.7%	109%	104%	105%	76.3%	103%	112%	106%	105%	110%	108%	110%	107%	108%	104%	103%	99%	110%	102%
O=c1c(F)cn(Cc2ccccc2CCl)c(=O)n1Cc1ccccc1CCl	-63.1% (active)	-22% (active)	-19.3% (active)	-51.7% (active)	-75% (active)	-77.5% (active)	-61.6% (active)	1.3% (active)	-54.7% (active)	-75.3% (active)	-51.3% (active)	-6.67% (active)	-28.1% (active)	-19.4% (active)	-30.7% (active)	-16% (active)	-62.4% (active)	-24.1% (active)	-48.1% (active)	-63.6% (active)
CC(=O)Nc1ccc(-n2c(O)c(/C=N/NC(=O)Cc3ccccc3Nc3c(Cl)cccc3Cl)sc2=S)cc1	95.4%	104%	102%	99.7%	101%	92.7%	94.2%	101%	102%	119%	105%	94.6%	108%	107%	105%	94.4%	99.4%	98.4%	103%	103%
CC(=O)Nc1ccc(S(=O)(=O)Nc2cccc(-c3nc(-c4ccc(NC(=O)c5cccnc5)cc4Cl)no3)c2)cc1	42.1%	57.9%	41.6%	34.9%	18%	32.1%	11.2%	44.2%	41.7%	21.7%	54.6%	18.9%	59.7%	47.5%	76.5%	48.2%	42.2%	7.87% (active)	35%	27.1%
COc1ccc(-c2n[nH]nc2-c2csc3ccccc23)cc1OC	35%	67.2%	51.7%	25.2%	15.7%	41.6%	7.11% (active)	31.9%	30.7%	34.7%	41.5%	9.48% (active)	56.9%	35.6%	23.5%	30.2%	25.9%	-2.39% (active)	40.1%	7.35% (active)
CCOc1cc2ncc(C#N)c(Nc3ccc(OCc4cccc(F)c4)c(Cl)c3)c2cc1NC(=O)CCCCC1CCSS1 (stereo not given)	101%	88.9%	90.8%	94.4%	98%	78.9%	66.4%	73.6%	89.1%	103%	97.4%	80.3%	125%	96.2%	97.9%	95.7%	106%	108%	81%	93.1%
COc1ccc(-c2cc(Nc3ccnc(N4CCOCC4)n3)on2)cc1	36.8%	31.8%	47.1%	40.9%	14.5%	74.8%	4.99% (active)	30.4%	35.6%	2.68% (active)	19.6%	13.1%	87.2%	57.9%	-6.95% (active)	62.6%	39.3%	-31.9% (active)	72.7%	26.9%
CC[C@]1(O)C[C@@H]2CN(CCc3c([nH]c4ccccc34)[C@@](C(=O)OC)(c3cc4c(cc3OC)N(C)[C@H]3[C@@](O)(C(N)=O)[C@H](O)[C@]5(CC)[C@@H]6C[C@@H]6CN6CC[C@]43[C@@H]65)C2)C1	32.7%	44.2%	55.4%	24.1%	8.06% (active)	19.3%	-32.3% (active)	12.7%	18%	-44.3% (active)	4.49% (active)	11.8%	85.5%	2.3% (active)	60.4%	30.8%	15.8%	7.92% (active)	53.6%	1.22% (active)
CCCCCCCCCCCCC[N+](C)(C)Cc1ccccc1	-22.8% (active)	-8.07% (active)	82.5%	-73.1% (active)	0.965% (active)	-64.3% (active)	-60.1% (active)	40.5%	-56.1% (active)	-91.8% (active)	0.808% (active)	2.97% (active)	-44.7% (active)	-55.6% (active)	-73.3% (active)	-84.5% (active)	13.5%	-73% (active)	-44.2% (active)	-66.6% (active)
COc1cc(-c2nn(C)nc2-c2cc3ccccc3s2)cc(OC)c1OC	30.4%	55.5%	44.9%	32.7%	13%	64.9%	0.184% (active)	23.3%	36.8%	-14.5% (active)	20.1%	8.42% (active)	76.1%	37.7%	35.3%	39.8%	9.39% (active)	-9.68% (active)	54.7%	10.9%
COc1cccc(-c2nc3sccn3c2-c2ccnc(NCCNS(=O)(=O)c3ccccc3)c2)c1	18.9%	18.7%	58.3%	36.8%	20%	21.9%	29.8%	10.3%	38.9%	21.6%	20.5%	11.1%	43.1%	58.9%	47.5%	31.9%	10.8%	66.9%	42.5%	22.5%
O=C(O)c1ccc(NC(=O)c2ccc(-c3cccc([N+](=O)[O-])c3)o2)cc1	91.8%	89.3%	95%	103%	102%	98.6%	94.5%	101%	105%	107%	105%	107%	86.4%	96.1%	113%	98.5%	98.8%	99.4%	105%	107%
COc1cccc(-c2nn(C(C)(C)C)cc2-c2ccnc(NCCCNS(=O)(=O)c3ccc(C)cc3)c2)c1	105%	101%	106%	100%	103%	114%	99%	103%	103%	121%	107%	101%	101%	112%	109%	105%	103%	115%	111%	105%
